Test results published in PubChem BioAssay (Tox21).
Values without a mark were called inactive. Results filed as inconclusive are left out. A call without a number means that no potency is given here. Calls of active or inactive are those of the source. Unless noted, the call rests on the fitted dose curve; in most records, active means well fitted curve in the direction sought with a large enough effect in the repeat runs; inconclusive means weak or mixed curves; inactive means no such curve, though single readings can be large; an effect the other way counts as inactive or inconclusive.

Assays:
[1] = qHTS assay to identify small molecule agonists of the estrogen receptor beta (ER-beta) signaling pathway - cell viability counter screen (AID 1259380); further: nearly all actives have a fitted effect of over 30% in size; further: potency means the concentration at half of the fitted maximal effect
Outline: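 CellTiter-Glo read, 30 min RT, same wells as bla assay; cells ER-beta-UAS-bla HEK293T; 16 hr compound, 37C; medium 2% charcoal-stripped FBS.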

[2] = target: Androgen receptor (Homo sapiens) (UniProt P10275); test: qHTS assay to identify small molecule agonists of the androgen receptor (AR) signaling pathway in the presence of an antagonist (AID 1259381; calls by dose curve; further: nearly all actives have a fitted effect of over 15% in size)
Sequence of Androgen receptor (Homo sapiens) (P10275 whole entry, looked up): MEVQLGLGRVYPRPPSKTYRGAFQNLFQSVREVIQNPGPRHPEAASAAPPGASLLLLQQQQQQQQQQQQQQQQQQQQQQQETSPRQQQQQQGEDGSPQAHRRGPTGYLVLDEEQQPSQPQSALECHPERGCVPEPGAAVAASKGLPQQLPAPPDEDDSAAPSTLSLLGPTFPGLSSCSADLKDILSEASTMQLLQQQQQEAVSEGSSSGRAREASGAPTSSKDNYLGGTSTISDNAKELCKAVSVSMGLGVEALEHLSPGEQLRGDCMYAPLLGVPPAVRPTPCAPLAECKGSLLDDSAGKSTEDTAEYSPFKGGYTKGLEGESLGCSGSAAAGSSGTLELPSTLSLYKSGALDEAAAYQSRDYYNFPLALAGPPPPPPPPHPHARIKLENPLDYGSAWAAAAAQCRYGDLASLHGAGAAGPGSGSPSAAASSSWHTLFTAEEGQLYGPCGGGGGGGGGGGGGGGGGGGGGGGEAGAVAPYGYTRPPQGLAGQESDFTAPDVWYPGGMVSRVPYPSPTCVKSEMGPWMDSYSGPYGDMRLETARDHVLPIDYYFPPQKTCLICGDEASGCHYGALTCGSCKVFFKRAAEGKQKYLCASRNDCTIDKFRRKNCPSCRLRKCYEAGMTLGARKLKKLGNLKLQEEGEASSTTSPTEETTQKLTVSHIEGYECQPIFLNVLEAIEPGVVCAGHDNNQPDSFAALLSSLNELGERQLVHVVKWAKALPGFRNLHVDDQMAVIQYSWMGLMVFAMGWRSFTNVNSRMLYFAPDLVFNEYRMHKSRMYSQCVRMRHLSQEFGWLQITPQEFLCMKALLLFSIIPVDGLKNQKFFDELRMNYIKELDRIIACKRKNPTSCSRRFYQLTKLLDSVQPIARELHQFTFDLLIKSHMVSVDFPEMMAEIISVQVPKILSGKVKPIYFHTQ
Outline: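 Test compounds at 15 concentrations were incubated for 16hr with MDA-kb2 reporter cells in presence of 3.0uM nilutamide (final). Signal: ONE-Glo luciferase luminescence.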

[3] = qHTS assay to identify small molecule antagonists of the estrogen receptor beta (ER-beta) signaling pathway - cell viability counter screen (AID 1259382); further: nearly all actives have a fitted effect of over 55% in size; further: potency means the concentration at half of the fitted maximal effect
Outline: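 In this multiplexed counter screen, cells were seeded at 2,000 per well in medium with 2% charcoal-stripped FBS and incubated 6 hr before compound and 1nM final E2 were added. Sixteen hours later, ATP-based luminescence reported viability.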

[4] = qHTS assay to identify small molecule agonists or antagonists of the thyroid stimulating hormone receptor (TSHR) signaling pathway - wild type cell line counter screen (AID 1259384; calls by dose curve)
Outline: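 Wild-type HEK293 cells were plated 18 h at 37 C/5% CO2, pin-dosed with compound plus Ro20-1724 medium, held 30 min at room temperature, then given cAMP-d2 and anti-cAMP-cryptate; fluorescence was read after 1 h. Fifteen concentrations, triplicate.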

[5] = target: Thyrotropin receptor (Homo sapiens) (UniProt P16473); test: qHTS assay to identify small molecule antagonists of the thyroid stimulating hormone receptor (TSHR) signaling pathway (AID 1259385; calls by dose curve; further: nearly all actives have a fitted effect of over 20% in size; further: potency means the concentration at half of the fitted maximal effect)
Sequence of Thyrotropin receptor (Homo sapiens) (P16473 whole entry, looked up): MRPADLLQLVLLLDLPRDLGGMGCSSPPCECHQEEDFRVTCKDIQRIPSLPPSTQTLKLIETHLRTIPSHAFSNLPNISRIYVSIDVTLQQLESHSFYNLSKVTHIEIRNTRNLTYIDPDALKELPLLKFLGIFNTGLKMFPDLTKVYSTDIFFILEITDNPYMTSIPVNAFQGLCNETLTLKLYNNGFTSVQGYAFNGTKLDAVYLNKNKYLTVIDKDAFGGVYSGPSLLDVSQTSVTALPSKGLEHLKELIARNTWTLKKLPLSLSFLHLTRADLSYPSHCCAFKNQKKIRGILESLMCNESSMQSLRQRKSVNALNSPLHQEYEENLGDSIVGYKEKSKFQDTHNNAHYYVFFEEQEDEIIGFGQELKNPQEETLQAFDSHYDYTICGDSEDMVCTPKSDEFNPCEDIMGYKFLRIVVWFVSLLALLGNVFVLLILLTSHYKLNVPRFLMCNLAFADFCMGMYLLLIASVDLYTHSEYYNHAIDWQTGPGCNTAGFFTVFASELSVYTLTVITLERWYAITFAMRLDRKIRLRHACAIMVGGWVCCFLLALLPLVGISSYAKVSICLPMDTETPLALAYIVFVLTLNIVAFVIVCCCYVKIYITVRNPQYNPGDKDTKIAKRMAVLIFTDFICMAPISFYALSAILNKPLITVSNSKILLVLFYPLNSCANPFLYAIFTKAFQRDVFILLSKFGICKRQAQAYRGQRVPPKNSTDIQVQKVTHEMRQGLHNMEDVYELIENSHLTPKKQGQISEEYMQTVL
Outline: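 TSHR-HEK293 cells were plated and held 18 h at 37C/5% CO2, then given compound plus Ro20-1724 and stimulated with TSH at 1.5 ng/mL final. After 30 min at room temperature, cAMP was detected with cAMP-d2/anti-cAMP-cryptate (1 h) by fluorescence.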

[6] = target: Estrogen receptor (Homo sapiens) (UniProt P03372); test: qHTS assay to identify small molecule agonists of the estrogen receptor alpha (ER-alpha) signaling pathway in the presence of an antagonist (AID 1259383; calls by dose curve; further: nearly all actives have a fitted effect of over 15% in size; further: potency means the concentration at half of the fitted maximal effect; on activation: top concentration of the series differs between compounds)
Sequence of Estrogen receptor (Homo sapiens) (P03372 whole entry, looked up): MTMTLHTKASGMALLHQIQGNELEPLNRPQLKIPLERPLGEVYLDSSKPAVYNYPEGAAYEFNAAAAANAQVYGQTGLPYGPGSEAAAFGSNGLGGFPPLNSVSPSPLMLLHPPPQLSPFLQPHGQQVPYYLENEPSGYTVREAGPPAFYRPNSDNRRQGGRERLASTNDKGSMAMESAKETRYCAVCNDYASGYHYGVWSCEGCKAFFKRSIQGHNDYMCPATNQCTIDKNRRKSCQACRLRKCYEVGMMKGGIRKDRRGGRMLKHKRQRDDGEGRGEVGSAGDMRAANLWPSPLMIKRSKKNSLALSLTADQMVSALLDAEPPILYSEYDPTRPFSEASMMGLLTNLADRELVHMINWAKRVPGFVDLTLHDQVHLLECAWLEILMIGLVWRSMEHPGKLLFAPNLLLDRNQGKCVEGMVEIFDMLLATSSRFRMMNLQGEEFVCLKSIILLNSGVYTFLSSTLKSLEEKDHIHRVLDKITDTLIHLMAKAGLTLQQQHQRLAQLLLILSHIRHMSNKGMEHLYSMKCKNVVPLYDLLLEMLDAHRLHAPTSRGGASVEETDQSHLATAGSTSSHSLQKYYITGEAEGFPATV
Outline: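 Stably transfected VM7Luc4E2 reporter cells, kept 5 days in charcoal-stripped serum, received ICI-182,780 at 10.0nM final before compound addition. Following 22hr incubation at 37C and 5% CO2, luciferase signal was read by luminescence.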

[7] = qHTS assay to identify small molecule agonists of the estrogen receptor alpha (ER-alpha) signaling pathway in the presence of an antagonist - cell viability counter screen (AID 1259386);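 further: cells exposed to compounds for 22 h at 37 °C before the viability read; nearly all actives have a fitted effect of over 30% in size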; further: potency means the concentration at half of the fitted maximal effect
Outline: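 Viability counter screen using VM7Luc4E2 (full-length ER-alpha, four ERE-luciferase). The cells were treated with compounds alongside ICI-182,780 10.0nM for 22hr, and live-cell protease fluorescence was quantified with CellTiter-Fluor.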

With `CC(C)(O)c1cnn2c(-c3ccc(F)c(-c4c(F)cccc4C#N)c3)cnc2n1` as the compound, how does the Potency [1] read?
The Potency was 27.3 µM (active).

And the Potency [2]?
The Potency was “inactive”.

And the Potency [3]?
Its Potency is “inactive”.

What about the outcome [4] of the same compound?
The outcome was “inactive”.

What about the Potency [5] of the same compound?
Its Potency is “inactive”.

What does the source list for `COC12CC[C@@]3(C[C@@H]1C(C)(O)C(C)(C)C)[C@H]1Cc4ccc(O)c5c4[C@@]3(CCN1CC1CC1)[C@H]2O5` (stereo partly specified)?
Potency [1]: 27.1 µM (active); Potency [3]: 54.1 µM (active); Potency [6]: inactive; outcome [4]: inactive; Potency [5]: inactive; Potency [7]: 60.7 µM (active)

For `CC[C@H]1C[C@@H]2C[C@H]3c4[nH]c5ccc(OC)cc5c4CCN(C2)[C@@H]13`, which Potency [1] is on record?
The Potency was “inactive”.

And the Potency [3]?
Its Potency is “inactive”.

What about the Potency [6] of the same compound?
Its Potency is “inactive”.

For `C[CH2][Hg][N]1C(=O)C2C(C1=O)C1(Cl)C(Cl)=C(Cl)C2(Cl)C1(Cl)Cl` (stereo unspecified), which Potency [1] is on record?
The Potency was 9.2 µM (active).

What about the cAMP activity change [4] of the same compound?
Its cAMP activity change is 11% [at 18.9 µM].

And the Potency [5]?
The Potency was 14.6 µM (active).

With `O=[N+]([O-])O.O=[N+]([O-])O.[Cd]` as the compound, how does the Potency [3] read?
The Potency was 54.5 µM (active).

And the outcome [4]?
Its outcome is “inactive”.

For `[CH3][Hg][Cl]`, which Potency [1] is on record?
The Potency was 60.9 µM (active).

What about the Potency [3] of the same compound?
Its Potency is “inactive”.

What about the Potency [6] of the same compound?
The Potency was “inactive”.

What about the outcome [4] of the same compound?
Its outcome is “inactive”.

And the Potency [5]?
The Potency was 17.2 µM (active).

What about the Potency [7] of the same compound?
Its Potency is “inactive”.

Which results are given for `Nc1ccc([N+](=O)[O-])cc1Cl`?
Potency [1]: inactive; Potency [2]: inactive; Potency [3]: inactive; Potency [6]: inactive; Potency [7]: 54.5 µM (active)

Which Potency [1] does the source give for `Nc1ccc(Cc2ccc(N)c(Cl)c2)cc1Cl` here?
The Potency was 18.7 µM (active).

What about the Potency [3] of the same compound?
Its Potency is 46.9 µM (active).

What about the Potency [6] of the same compound?
Its Potency is “inactive”.

What about the outcome [4] of the same compound?
The outcome was “inactive”.

And the Potency [5]?
The Potency was “inactive”.

What does the source list for `Clc1ccc(CSC(Cn2ccnc2)c2ccc(Cl)cc2Cl)cc1` (stereo unspecified)?
Potency [1]: 13.3 µM (active); Potency [3]: 13.3 µM (active); outcome [4]: inactive

Which Potency [1] does the source give for `Cc1cc(C(C)(C)c2cc(C)c(O)c(C)c2)cc(C)c1O` here?
The Potency was 52.7 µM (active).

What about the Potency [2] of the same compound?
Its Potency is “inactive”.

And the Potency [3]?
The Potency was 26.4 µM (active).

And the outcome [4]?
The outcome was “inactive”.

What about the Potency [5] of the same compound?
The Potency was “inactive”.

What about the Potency [7] of the same compound?
Its Potency is “inactive”.

Which results are given for `CC(=[OH+])/C=C(/C)[O-].CC(=[OH+])/C=C(\C)[O-].CC(=[OH+])/C=C(\C)[O-].[Al]`?
Potency [1]: inactive; Potency [3]: inactive; Potency [6]: inactive; Potency [7]: inactive

What does the source list for `CCN(CC)c1c([N+](=O)[O-])cc(C(F)(F)F)c(N)c1[N+](=O)[O-]`?
Potency [3]: inactive; Potency [6]: inactive; outcome [4]: inactive

For `O=[N+]([O-])c1c2ccccc2cc2ccccc12`, which outcome [4] is on record?
Its outcome is “inactive”.

Which Potency [2] does the source give for `CC(C)(C)C(O)C(Oc1ccc(-c2ccccc2)cc1)n1cncn1` (stereo unspecified) here?
The Potency was “inactive”.

What about the Potency [6] of the same compound?
Its Potency is “inactive”.

And the Potency [5]?
The Potency was “inactive”.

What about the Potency [7] of the same compound?
The Potency was “inactive”.

Which results are given for `CCCCN(CCCC)C(=S)[S-].CCCCN(CCCC)C(=S)[S-].[Zn+2]`?
Potency [1]: 13.7 µM (active); Potency [3]: 30.6 µM (active); Potency [6]: inactive; Potency [7]: 24.3 µM (active)

With `CN(C)C1CSSSC1` as the compound, how does the Potency [1] read?
Its Potency is “inactive”.

And the Potency [3]?
Its Potency is “inactive”.

What about the Potency [6] of the same compound?
Its Potency is “inactive”.

What about the outcome [4] of the same compound?
The outcome was “inactive”.

And the Potency [5]?
Its Potency is “inactive”.

What about the Potency [7] of the same compound?
The Potency was “inactive”.

Which results are given for `Nc1c(Oc2ccccc2)cc(O)c2c1C(=O)c1ccccc1C2=O`?
Potency [1]: inactive; Potency [2]: inactive; Potency [3]: inactive; Potency [6]: 1.88 µM (active); Potency [7]: 26.6 µM (active)

For `O=[N+]([O-])c1cc([N+](=O)[O-])c2ccccc2c1`, which Potency [1] is on record?
The Potency was “inactive”.

And the Potency [3]?
Its Potency is “inactive”.

What about the outcome [4] of the same compound?
The outcome was “inactive”.

And the Potency [5]?
The Potency was “inactive”.

What does the source list for `CC(=O)c1cc(C(C)(C)C)cc2c1CCC2(C)C`?
Potency [1]: inactive; Potency [3]: inactive; Potency [6]: inactive; Potency [7]: inactive

With `CCCCCCCCCC[N+](C)(C)CCCCCCCCCC` as the compound, how does the Potency [1] read?
The Potency was 15.4 µM (active).

And the Potency [6]?
The Potency was “inactive”.

What about the outcome [4] of the same compound?
Its outcome is “inactive”.

What about the Potency [7] of the same compound?
The Potency was 68.6 µM (active).

Which results are given for `ClC1=C(Cl)[C@]2(Cl)[C@@H]3[C@@H]4C[C@@H]([C@H]5O[C@@H]45)[C@@H]3[C@@]1(Cl)C2(Cl)Cl`?
Potency [6]: inactive; outcome [4]: inactive; Potency [7]: inactive

What does the source list for `Clc1ccc(CO/N=C(\Cn2ccnc2)c2ccc(Cl)cc2Cl)c(Cl)c1`?
Potency [1]: 29.8 µM (active); Potency [3]: 29.8 µM (active); outcome [4]: inactive; Potency [5]: 26.6 µM (active)

For `Nc1ccc(Sc2ccc(N)cc2)cc1`, which Potency [6] is on record?
The Potency was “inactive”.

And the outcome [4]?
Its outcome is “inactive”.

What about the Potency [5] of the same compound?
Its Potency is “inactive”.

For `CSCCCN=C=S`, which Potency [1] is on record?
Its Potency is “inactive”.

What about the Potency [3] of the same compound?
The Potency was “inactive”.

And the outcome [4]?
Its outcome is “inactive”.

And the Potency [5]?
The Potency was “inactive”.

With `Oc1c(Cl)c(Cl)cc(Cl)c1Cl` as the compound, how does the Potency [3] read?
The Potency was “inactive”.

What about the Potency [6] of the same compound?
Its Potency is “inactive”.

What about the outcome [4] of the same compound?
Its outcome is “inactive”.

And the Potency [5]?
The Potency was “inactive”.

What about the Potency [7] of the same compound?
The Potency was “inactive”.

With `[Cl][Sn]([c]1ccccc1)([c]1ccccc1)[c]1ccccc1` as the compound, how does the Potency [1] read?
Its Potency is 0.82 µM (active).

What about the activation [2] of the same compound?
Its activation is -10.8% [at 19 µM].

What about the Potency [3] of the same compound?
The Potency was 0.82 µM (active).

What about the activation [6] of the same compound?
The activation was -14.6% [at 19 µM].

What about the Potency [7] of the same compound?
The Potency was 11.6 µM (active).

For `[Hg+2].[I-].[I-]`, which Potency [1] is on record?
The Potency was 5.45 µM (active).

And the Potency [3]?
The Potency was 6.86 µM (active).

What about the Potency [6] of the same compound?
The Potency was “inactive”.

And the Potency [7]?
The Potency was 61.1 µM (active).

With `CCOC(=O)CC(=O)CCl` as the compound, how does the Potency [1] read?
The Potency was “inactive”.

What about the Potency [2] of the same compound?
Its Potency is “inactive”.

And the Potency [3]?
Its Potency is “inactive”.

What about the Potency [6] of the same compound?
Its Potency is “inactive”.

And the Potency [7]?
The Potency was “inactive”.

With `Oc1c(Br)c(Br)c(Br)c(Br)c1Br` as the compound, how does the Potency [2] read?
Its Potency is “inactive”.

What about the Potency [3] of the same compound?
The Potency was “inactive”.

What about the Potency [6] of the same compound?
Its Potency is “inactive”.

What about the Potency [7] of the same compound?
The Potency was “inactive”.

With `CN(CCCC(=O)c1cccnc1)N=O` as the compound, how does the Potency [1] read?
Its Potency is “inactive”.

What about the Potency [3] of the same compound?
The Potency was “inactive”.

What about the Potency [6] of the same compound?
The Potency was “inactive”.

What about the outcome [4] of the same compound?
Its outcome is “inactive”.

What about the Potency [5] of the same compound?
The Potency was “inactive”.

What about the Potency [7] of the same compound?
The Potency was “inactive”.

What does the source list for `CC(=O)[O-].CC(=O)[O-].O.O.[Cd+2]`?
Potency [1]: 60.3 µM (active); Potency [3]: 53.7 µM (active); Potency [7]: 60.3 µM (active)

For `BrC(Br)C(Br)(Br)Br`, which Potency [3] is on record?
The Potency was “inactive”.

What about the Potency [6] of the same compound?
Its Potency is “inactive”.

And the Potency [5]?
Its Potency is “inactive”.

For `CC(=O)/C=C/c1ccc2c(c1)OCO2`, which Potency [1] is on record?
Its Potency is “inactive”.

And the Potency [3]?
Its Potency is “inactive”.

And the Potency [5]?
Its Potency is “inactive”.

What about the Potency [7] of the same compound?
Its Potency is “inactive”.
